Data as given in PubChem BioAssay AID1159580 (chemical genetic matrix, 2015).
Values joined by “and” are separate entries in the source; they are usually repeats but may differ in a detail not shown here. Equal values may be shown once. The whole screen tested about 5,500 compounds, of which about 2,000 (36%) were called active. Roughly 18% stayed inconclusive and do not appear here. Rule as the data show it: active = normalized growth mostly below about 0.91 (no sharp cut-off); inconclusive = no clear call, values can overlap the other calls; inactive = mostly above about 0.92. Some of the results follow.

Test: chemical genetic growth profiling, strain panel (AID 1159580);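 also: tested at 20 µM; growth read once vehicle control cultures reached saturation at 30 °C; 1 = growth at the plate median or of vehicle wells; lower values mean less growth of the strain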
Settings: S. cerevisiae deletion strains, growth OD

Measured: normalized growth

NC(N)=O
inactive: locus YAL013W, strain DEP1, hits give low values 1.02 | locus YAL021C, strain ccr4, hits give low values 1.02 | locus YAL026C, strain drs2, hits give low values 1.01 | locus YAL030W, strain snc1, hits give low values 1.02 | locus YBL061C, strain skt5, hits give low values 1.02 | locus YBR009C, strain hhf1, hits give low values 0.978 | locus YBR021W, strain FUR4, hits give low values 0.953 | locus YBR023C, strain chs3, hits give low values 1.02 | locus YBR171W, strain sec66, hits give low values 1.03 | locus YBR229C, strain ROT2, hits give low values 0.989 | locus YBR231C, strain swc5, hits give low values 1.03 | locus YBR279W, strain paf1, hits give low values 1.01 | locus YCL011C, strain gbp2, hits give low values 0.992 | locus YCL016C, strain dcc1, hits give low values 0.984 | locus YCL029C, strain bik1, hits give low values 0.991 | locus YCL061C, strain MRC1, hits give low values 1.03 | locus YCL069W, strain vba3, hits give low values 1 | locus YCR088W, strain abp1, hits give low values 1.01 | locus YDL005C, strain med2, hits give low values 1.01 | locus YDL035C, strain GPR1, hits give low values 1.01 | locus YDL040C, strain nat1, hits give low values 1.01 | locus YDL074C, strain BRE1, hits give low values 1.07 | locus YDL101C, strain DUN1, hits give low values 1 | locus YDL134C, strain PPH21, hits give low values 1 | locus YDL185W, strain tfp1, hits give low values 0.983 | locus YDL192W, strain arf1, hits give low values 0.994 | locus YDR001C, strain nth1, hits give low values 1.02 | locus YDR069C, strain doa4, hits give low values 1.04 | locus YDR101C, strain arx1, hits give low values 0.997 | locus YDR137W, strain rgp1, hits give low values 1.03 | locus YDR150W, strain NUM1, hits give low values 1.01 | locus YDR159W, strain sac3, hits give low values 0.965 | locus YDR162C, strain NBP2, hits give low values 1.04 | locus YDR195W, strain ref2 1.03 | locus YDR297W, strain sur2, hits give low values 1.01 | locus YDR318W, strain mcm21, hits give low values 0.998 | locus YDR334W, strain swr1, hits give low values 1.01 | locus YDR335W, strain msn5, hits give low values 1.01 | locus YDR388W, hits give low values 0.985 | locus YDR392W, strain spt3, hits give low values 0.959 | locus YDR502C, strain sam2, hits give low values 0.997 | locus YEL003W, strain gim4, hits give low values 1.01 | locus YEL037C, strain rad23, hits give low values 1.01 | locus YEL061C, strain CIN8 (second series), hits give low values 1.01 | locus YEL061C, strain CIN8, hits give low values 1.05 | locus YER015W, strain faa2, hits give low values 1.02 | locus YER016W, strain bim1, hits give low values 0.984 | locus YER110C, hits give low values 0.989 | locus YER111C, strain swi4, hits give low values 1.01 | locus YER155C, strain BEM2 (second series), hits give low values 1.01 | locus YER155C, strain BEM2, hits give low values 0.988 | locus YER167W, strain BCK2, hits give low values 0.983 | locus YFR010W, strain ubp6, hits give low values 1.01 | locus YGL078C, strain dbp3, hits give low values 0.988 | locus YGL086W, strain mad1, hits give low values 0.99 | locus YGL167C, strain pmr1, hits give low values 1.02 | locus YGL173C, strain kem1, hits give low values 1.02 | locus YGL227W, strain vid30, hits give low values 1.02 | locus YGL240W, strain doc1, hits give low values 1.03 | locus YGL248W, strain PDE1, hits give low values 1 | locus YGL253W, strain hxk2, hits give low values 1.01 | locus YGR078C, strain PAC10, hits give low values 1.03 | locus YGR135W, strain pre9, hits give low values 1 | locus YGR229C, strain SMI1, hits give low values 1.03 | locus YGR252W, strain gcn5, hits give low values 0.986 | locus YHR013C, strain ard1, hits give low values 0.998 | locus YHR027C, strain rpn1, hits give low values 1.01 | locus YHR030C, strain SLT2, hits give low values 0.986 and 1.01 | locus YHR079C, strain IRE1 (second series), hits give low values 0.991 | locus YHR079C, strain IRE1, hits give low values 1.01 | locus YHR094C, strain hxt1, hits give low values 0.996 | locus YHR129C, strain ARP1, hits give low values 0.998 | locus YHR142W, strain chs7, hits give low values 1.02 | locus YHR200W, strain rpn10, hits give low values 0.994 | locus YIL066C, strain RNR3, hits give low values 1.01 | locus YIL073C, strain SPO22, hits give low values 1.02 | locus YIL125W, strain kgd1, hits give low values 0.987 | locus YIR030C, strain dcg1, hits give low values 0.99 | locus YJL092W, strain hpr5, hits give low values 1.01 | locus YJL095W, strain BCK1 (second series), hits give low values 1.03 | locus YJL095W, strain BCK1, hits give low values 1.05 and 1.01 | locus YJL115W, strain asf1, hits give low values 1.01 | locus YJL129C, strain trk1, hits give low values 1.03 | locus YJL134W, strain LCB3, hits give low values 0.99 | locus YJL154C, strain vps35, hits give low values 1.01 | locus YJL164C, strain tpk1, hits give low values 0.985 | locus YJL166W, strain qcr8, hits give low values 1.02 | locus YJL168C, strain set2, hits give low values 0.98 | locus YJL187C, strain SWE1 (second series), hits give low values 1 | locus YJL187C, strain SWE1, hits give low values 1.02 | locus YJR066W, strain TOR1, hits give low values 0.951
active: locus YJR043C, strain POL32, hits give low values 1.17 [resistant]
